Bioassay records from PubChem BioAssay.
Rows were chosen to be rich in hits. Some 1.4% of all compounds tested hit in one or more screens of this group.
AF4-AF9 inh: inhibitors of AF4 peptide binding to AF9, primary screen, biochemical, AlphaScreen, biotin-AF4 peptide, FLAG-AF9, single point. 350,000 compounds, 0.47% hits. inhibition, % at 10 µM;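 active = every replicate reaching a set inhibition limit, whatever the replicate mean, cut at about 25% in these data; inconclusive = mean inhibition reaches that limit but some replicates miss it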;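 also: 0% = plate neutral control median and 100% = total signal loss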
Target sequence (P42568 whole entry, looked up): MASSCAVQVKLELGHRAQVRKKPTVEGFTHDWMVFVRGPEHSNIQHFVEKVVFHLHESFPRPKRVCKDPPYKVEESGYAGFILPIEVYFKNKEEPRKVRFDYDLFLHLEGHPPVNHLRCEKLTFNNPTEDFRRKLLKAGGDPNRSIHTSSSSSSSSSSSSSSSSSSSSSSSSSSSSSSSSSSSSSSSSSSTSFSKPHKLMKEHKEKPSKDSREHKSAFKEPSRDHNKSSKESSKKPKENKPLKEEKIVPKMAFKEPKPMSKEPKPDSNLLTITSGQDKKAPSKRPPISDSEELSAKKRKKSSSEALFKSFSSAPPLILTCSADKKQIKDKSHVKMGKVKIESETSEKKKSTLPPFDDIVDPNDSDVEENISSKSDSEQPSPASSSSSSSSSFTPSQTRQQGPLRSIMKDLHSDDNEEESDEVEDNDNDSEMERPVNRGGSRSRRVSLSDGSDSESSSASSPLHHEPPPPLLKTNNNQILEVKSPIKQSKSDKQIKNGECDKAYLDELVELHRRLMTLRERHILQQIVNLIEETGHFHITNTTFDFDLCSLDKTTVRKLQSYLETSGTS
INS-1E GSIS act: GLuc luminescence reporter in INS-1E cells, primary screen for activators of glucose-dependent secretion of insulin; activation, % at 16.6 µM; INS-1E GLuc reporter insulin secretion, 2-3 h; 370,000 compounds, 0.61% hits;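 active = lowest replicate activation of at least 40%, so every replicate reaches that level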;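 also: 0% = median of neutral control wells and 100% = median of IBMX positive control wells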
RAD52 anneal inh: RAD52 DNA annealing inhibitors, primary screen, biochemical, FRET, single point, set 2; inhibition, % at 18.7 µM; DNA repair protein RAD52 homolog (Homo sapiens), P43351; recombinant RAD52 DNA annealing, FRET fluorescence; AID 651710, 2012; 360,000 compounds, 0.46% hits;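 active = every replicate showing at least 50% inhibition; inconclusive = mean inhibition at least 50% but not in every replicate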
RAD54 branch: inhibitors of human RAD54 branch migration, primary screen, biochemical, fluorescence, single point | 360,000 compounds, 0.14% hits | AID 602329, 2012 | RAD54 Holliday junction branch migration, FAM/BHQ fluorescence | inhibition, % at 10.4 µM;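 active = mean normalized replicate activity at least 40 and at least half of replicates scoring 40 or more; inconclusive = only one of the two criteria met; inactive = mean below 40 and under half of replicates reaching 40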;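 also: 0% = median of neutral control wells and 100% = median of positive control wells; inhibitors cause a drop in the FAM fluorescence signal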
PGC1a acetyl inh: inhibitors of PGC1a acetylation signal, primary screen, cell-based, U2OS, AlphaScreen, inhibitor mode; 350,000 compounds, 0.17% hits; inhibition, % at 15.6 µM; AlphaScreen anti-acetyl-lysine; with virally co-expressed GCN5 acetyltransferase;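 active = every replicate shows inhibition of at least 40%; inconclusive = mean inhibition at least 40% but some replicate below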;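 also: 0% = neutral control wells and 100% = positive control wells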
ERAP1 inh: human ERAP1 aminopeptidase inhibitors, primary screen, biochemical, single point, plate reader; Endoplasmic reticulum aminopeptidase 1 (Homo sapiens), Q9NZ08; recombinant ERAP1, Leu-AMC fluorescence, 60 min; inhibition, % at 10.7 µM; 340,000 compounds, 0.15% hits;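 active = mean replicate inhibition of at least 30%, or all replicates individually reaching that 30% level; inactive = mean below 30% and not every replicate reaching it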;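 also: 0% = neutral control wells and 100% = L-leucinethiol positive control wells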
Rad54 DNA ctr: DNA binding of candidate compounds, dose response, artefact control for RAD54 inhibitor project, biochemical, fluorescence polarization, cherry-pick; AC50, µM (highest dose often 35 µM), inactives show at the top dose activity change, negative = DNA binding; 460 compounds, 8% hits; shares compounds with RAD54 branch; Acridine orange-DNA displacement, 20 min; AID 651673, 2012;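 active = signal drop giving an AC50 within twice the top valid tested concentration of each sample, actives reach about 35 µM in these data; inactive = activity opposite to expected, plus the rest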;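 also: polarization loss reports compound binding to salmon sperm DNA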
Alpha interfer: AlphaScreen signal interference counter-screen, dose response, artefact control, biochemical, cherry-picked samples, luminescence | AC50, µM (titrated, usually from 12 µM), inactives show at the highest dose activity change, negative = inhibition | AID 720494, 2013 | shares compounds with AF4-AF9 inh | 530 compounds, 45% hits; cut-off not given, nearly all actives have AC50 up to about 14 µM
RAD52 DNA ctr: DNA-binding compounds via dye displacement, dose response, artefact control for RAD52 inhibitor project, biochemical, fluorescence polarization, cherry-pick. shares compounds with RAD52 anneal inh. Salmon sperm DNA/acridine orange FP displacement. AC50, µM. 1,000 compounds, 8% hits. AID 652128, 2013;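 active = fitted half-maximal concentration for signal loss at or below twice the highest dose tested, in every separate run, actives reach about 64 µM in these data; inconclusive = runs disagree, or flat partial signal loss, or poor fit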
* = called active by the depositor; i = inactive; u = inconclusive; x = no result given; ! = repeats disagree.

SMILES	AF4-AF9 inh	INS-1E GSIS act	RAD52 anneal inh	RAD54 branch	PGC1a acetyl inh	ERAP1 inh	others
CN1CCN(c2ccc(N)cc2Cl)CC1	88.1*	-9.2	85.3*	x	-3.2	3.8	Alpha interfer=5.43µM*;RAD52 DNA ctr=39µM*
O=C(NC1CN2CCC1CC2)c1cc(Cl)c([N+](=O)[O-])c2nc[nH]c12 (stereo unspecified)	x	18.8	x	56.1*	10.0	x	Rad54 DNA ctr=-11.7%
CNC(=S)N(C)CCc1cc2c(c(OC)c1C=C1C(=O)NC(=O)NC1=O)OCO2	64.5*	-17.4	-13.0	5.7	7.6	-0.7
COC(=O)[C@H]1[C@H](CO)[C@H]2Cn3c(ccc(C4=CCCC4)c3=O)[C@@H]1N2CC1CCCC1	-0.4	5.3	-25.4	x	x	1.2
OCCNCCc1c[nH]c2ccc(OCc3ccccc3)cc12	18.6	-12.4	-20.8	-6.4	0.2	-1.8
Cc1ccc(-c2nc(N(C)C3CCN(C)CC3)c3ccccc3n2)cc1	x	x	x	96.5*	-19.5	x	Rad54 DNA ctr=-21.7%
C[C@@H]1CN([C@@H](C)CO)C(=O)c2c(c3ccccc3n2C)-c2ccccc2CO[C@H]1CN(C)C(=O)Oc1ccccc1	10.6	-32.1	-8.4	x	x	-4.0
COC(=O)[C@H]1[C@H](CO)[C@H]2Cn3c(ccc(-c4ccccc4)c3=O)[C@@H]1N2CCc1ccccc1	0.4	-18.0	-0.2	-5.0	x	0.9
O=C(NCC1=C(c2cccc3ccccc23)C[C@@H]2CC[C@H]1N2Cc1ccco1)c1ccc([N+](=O)[O-])cc1	25.0*	-11.9	28.4	1.1	6.7	8.1
Nc1ccc(C2(c3ccc(N)cc3)CN3CCC2CC3)cc1	x	17.4	x	96.2*	4.2	x	Rad54 DNA ctr=-0.3%
CCC1CN2CCc3cc(OC)c(OC)cc3C2CC1CC1NCCc2c1[nH]c1ccc(O)cc21 (stereo unspecified)	u	-7.1	8.6	x	70.5*	2.6	Alpha interfer=-26.0%
O=c1[nH]c2ccccc2n1C1CCN(C(c2nnnn2C2CCCCC2)C2CC2)CC1 (stereo unspecified)	36.0*	-1.4	-2.9	-1.9	-4.3	-2.3	Alpha interfer=-10.8%
COc1cccc(CN2CC3(C2)[C@H](c2ccccc2)[C@H](CO)N3C(=O)Cc2ccccc2)c1	2.3	-8.6	0.1	x	-3.9	-0.2
O=C(Cc1ccccc1)N1C[C@@H]2[C@H](c3ccccc31)[C@@H](CO)N2Cc1ccccc1	1.7	5.3	-5.5	9.6	-7.3	-2.0
COc1ccc(Cn2c(N)c(C(=O)NCc3ccco3)c3nc4ccccc4nc32)cc1OC	x	x	x	-16.3	-3.8	x
CC(=O)N1C[C@@H]2N[C@H](C1)C2c1ccccc1 (stereo partly specified)	x	-2.1	x	x	x	x
Nc1c(C(=O)NCc2ccco2)c2nc3ccccc3nc2n1CCN1CCCCC1	x	-7.6	x	74.8*	-1.3	x
O=C(O)[C@@H]1[C@@H](CO)[C@@H]2Cn3c(cccc3=O)[C@H]1N2C(=O)c1ccccc1	-3.0	17.9	5.2	-12.6	x	1.0
C/C=C/c1ccc(C2[C@@H]3CN(C(=O)C4CC4)C[C@H]2N3)cc1 (stereo partly specified)	-10.5	7.1	23.7	x	0.8	-4.2
CCNCCNc1ccc([N+](=O)[O-])c2cccnc12	-1.8	x	5.9	55.9*	13.3	0.1	Rad54 DNA ctr=-21.5%
CS(=O)(=O)c1ccc(C2=C(CNC(=O)c3ccc([N+](=O)[O-])cc3)[C@H]3CC[C@@H](C2)N3Cc2ccccc2)cc1	9.6	-17.8	-10.2	4.7	-15.7	0.0
CCN(CCCl)c1cc(CN(C)C)cc(NC(=O)c2ccc(C(=O)Nc3cc(CN(C)C)cc(N(CC)CCCl)c3)cc2)c1	70.3*	19.0	105.0*	x	-3.9	48.9*	Alpha interfer=2.54µM*;RAD52 DNA ctr=u
CN1CCC(N(C)c2ncnc3ccc(Br)cc23)CC1	x	11.2	x	10.5	17.2	x
Cc1[nH]c2ccc(OCc3ccccc3)cc2c1CCN	40.9*	2.8	26.3	12.8	1.7	-3.4	Alpha interfer=-20.0%
CSCCC(c1nnnn1C1CCCCC1)N1CCC(n2c(=O)[nH]c3ccccc32)CC1 (stereo unspecified)	33.9*	-13.2	0.9	6.4	-18.2	-3.2	Alpha interfer=-17.9%
SMILES	AF4-AF9 inh	INS-1E GSIS act	RAD52 anneal inh	RAD54 branch	PGC1a acetyl inh	ERAP1 inh	others
COc1ccc2c(c1OC)CN1CCc3cc4c(cc3[C@H]1C2)OCO4	x	x	x	36.1	x	x
O=C(Cc1ccncc1)N1CCCCN2[C@H](CO)[C@H](c3ccc(C#Cc4ccccc4F)cc3)[C@H]2C1	-2.0	16.6	-151.5	0.2	-7.5	-1.4
CN1CCC(n2nccc2N)CC1	x	x	x	10.2	-14.1	x
COC(=O)[C@H]1[C@H](CO)[C@H]2Cn3c(ccc(C4=CCCC4)c3=O)[C@@H]1N2C(=O)C1CCCCC1	x	3.2	x	x	x	x
CC(Cc1ccccc1)NCc1ccccc1O (stereo unspecified)	-3.7	0.8	-9.0	-3.4	-2.7	2.1
CC(Cc1ccccc1)NCC(=O)Nc1cc(N(C)C)nc2ccccc12 (stereo unspecified)	3.5	-14.1	10.8	u	-5.0	-0.3	Rad54 DNA ctr=-1.9%
COC(=O)[C@@H]1[C@@H](CO)[C@@H]2Cn3c(ccc(-c4cccnc4)c3=O)[C@H]1N2S(=O)(=O)c1ccccc1F	-1.8	6.7	-0.6	0.9	x	-1.5
CC(C)NC(=O)N1C[C@@H]2C(c3ccc(Br)cc3)[C@H](C1)N2CC1CC1 (stereo partly specified)	x	-8.1	x	x	x	x
CC1=C2C[C@H]3[C@@H](CC=C4C[C@@H](O)CC[C@@]43C)[C@@H]2CC[C@]12O[C@@H]1C[C@H](C)CN[C@@H]1C2C (stereo partly specified)	-0.9	x	-2.4	x	-0.8	-2.1
NC(=O)c1cn(C2OC(CO)C(O)C2O)c2ncnc(N)c12 (stereo unspecified)	-1.5	2.5	-3.0	-7.8	92.6*!	4.8
Cc1c(P(=S)(c2ccccc2)c2ccccc2)[n+]2ccccc2n1C	66.4*!	-6.6	97.2*!	17.8	7.4	-4.4	Alpha interfer=-14.3%;RAD52 DNA ctr=i
Nc1ccnn1C1CCNCC1	x	x	x	93.1*	19.6	x	Rad54 DNA ctr=2.8%
